From PubChem BioAssay (NCATS)
A number with no mark means an inactive call. Results filed as inconclusive are left out. Calls of active or inactive are those of the source. Unless noted, calls follow the shape of the dose curve; as a rule, active = well fitted curve in either direction with a large enough effect (not every such curve was filed as active); inconclusive = small, poorly fitted or top-dose-only effect, or another doubt; inactive = flat fitted curve, though single readings scatter.

Assays:
[1] = AP1 Signaling Pathway (AID 357); settings: ME-180 AP-1-bla reporter, EGF-induced, beta-lactamase ratio, 5 h; at 17.2 µM (top of the series) unless noted;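 also: ME-180 reporter cells stimulated with EGF at its EC50 level; % is scaled to controls: 0 for no effect and ±100 for the full control effect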
Summary of the method: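 Modulation of EGF-driven AP-1 transcription was assessed with a beta-lactamase reporter in ME-180 cells. Compound and EC50 EGF were co-incubated 5 hours at 37 °C before 2.5-hour CCF4 loading at room temperature and dual-emission reading.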

[2] = NFAT Signaling Pathway (AID 444); settings: Jurkat NFAT-bla M1, carbachol, beta-lactamase ratio, 5 h; at 17.2 µM (top of the series) unless noted;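 also: carbachol stimulus at about its EC50 of 1 µM final; % is scaled to controls: 0 for no effect and ±100 for the full control effect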
Summary of the method: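 Jurkat cells with NFAT-driven β-lactamase reporter and co-expressed M1 receptor, stimulated with carbachol (final 1 uM, ~EC50), compound titration, 5 h at 37 °C. CCF4 loaded 1 h at RT; 460/530 nm ratio gave %activity and AC50.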

[3] = Stat Signaling Pathway (AID 446); settings: ME-180 SIE beta-lactamase reporter, IL-6 stimulated, 5 h; at 17.2 µM (top of the series) unless noted;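 also: ME-180 cervical cancer cells given 40 pM IL-6 alongside compound; SIE-controlled beta-lactamase reporter measured as 460/530 nm FRET emission ratio; % is scaled to controls: 0 for no effect and ±100 for the full control effect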
Summary of the method: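 FRET read-out (405 nm excitation, 460/530 nm emission) of a beta-lactamase reporter under a STAT-inducible element in ME-180 cervical carcinoma cells. Cells with compound receive 40 pM IL-6 for 5 h. Values are normalised to AC90 stimulation and AC90 JAK-inhibitor controls.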

[4] = biological target: Glucocorticoid receptor (Homo sapiens) (UniProt P04150); assay: GR-GFP Redistribution (AID 450;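 active = compounds whose dose series gives a full or clear partial fitted curve of increased nuclear translocation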; also: potency is read from the fitted curve at half-maximal effect)
[5] = qHTS Assay for Identification of Small Molecule Agonists for Hypoxia Response Element Signaling Pathway (AID 914; active = well fitted activation curve with a large enough effect in the signal ratio, with a control signal flat, not every such curve was filed as active; the % refers to the signal ratio; also: % of control where 0% means no effect); settings: ME-180 (cervical carcinoma) HRE-bla reporter, beta-lactamase ratio, CoCl2, 17 h; activation: active compounds read high
Summary of the method: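 HRE-bla ME-180 cells with beta-lactamase reporter under hypoxia response element, compounds with EC50 CoCl2 for 17 hours at 37 C. CCF4 substrate, 460nm/530nm emission ratio gave %Activity; AC50 from titration series.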

[6] = biological target: 3',5'-cyclic-AMP phosphodiesterase 4B (Homo sapiens) (UniProt Q07343); assay: qHTS Assay for Inhibitors of PDE-IV (AID 607; active = well fitted activation curve with a large enough effect in the main read-out, with a control signal flat, not every such curve was filed as active; also: % of control where 0% means no effect)
Summary of the method: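 Cell-based read-out of cAMP via a modified cyclic nucleotide-gated channel and membrane potential dye (535/590 nm) in HEK293 cells expressing PDE4 endogenously. Compounds tested up to 22.9 uM final; 100 uM RO 20-1724 reference.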

[7] = biological target: ATP-dependent 6-phosphofructokinase (Trypanosoma brucei brucei) (UniProt O15648); assay: qHTS Assay to Find Inhibitors of T. brucei phosphofructokinase: hit validation (AID 492961; active = well fitted curve in the direction sought with a large enough effect; an effect the other way counts as inactive or inconclusive;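 also: luminescence reports ADP formed as PFK phosphorylates fructose-6-phosphate with ATP; % is scaled to controls: 0 for no effect and ±100 for the full control effect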)
Summary of the method: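 Inhibition of parasite PFK is measured as reduced ADP formation, quantified via luciferase after ATP depletion. Assay used 0.1 mM ATP, 0.5 mM F6P, 1.25 nM enzyme, 45 min incubation.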

[8] = biological target: Ubiquitin carboxyl-terminal hydrolase 1 (Homo sapiens) (UniProt O94782); assay: Inhibitors of USP1/UAF1: Pilot qHTS (AID 504865; active = well fitted curve in the direction sought with a large enough effect; an effect the other way counts as inactive or inconclusive;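 also: rhodamine fluorescence freed from ubiquitin-rhodamine substrate followed over time; top concentration of the series differs between compounds; % is scaled to controls: 0 for no effect and ±100 for the full control effect; nearly all actives have a fitted effect of over 35% in size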)
Summary of the method: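 Enzyme-free wells gave the negative control, while test wells held 1nM USP1/UAF1 preincubated with compound for 15 min at room temperature. Ub-Rho at 150nM final started the reaction, and fluorescence at 480/540 nm was recorded kinetically.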

[9] = biological target: Luciferin 4-monooxygenase (Photinus pyralis) (UniProt P08659); assay: Biochemical firefly luciferase enzyme assay for NPC (AID 624030; active = well fitted curve in the direction sought with a large enough effect; an effect the other way counts as inactive or inconclusive;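 also: purified P. pyralis luciferase at 10 nM with luciferin and ATP substrate; 0% = DMSO and -100% = full luciferase inhibition by PTC124 control; nearly all actives have a fitted effect of over 70% in size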)
Summary of the method: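 Purified P. pyralis luciferase at 10 nM in 50 mM Tris Acetate (final), luminescence read within 5 minutes of enzyme addition to compounds. Activity normalised to PTC124 versus DMSO; concentration-response curves classed by r2, magnitude and activity.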

[10] = S16 Schwann cell viability assay (CellTiter-Glo assay) (AID 624031; active = well fitted curve in the direction sought with a large enough effect; an effect the other way counts as inactive or inconclusive;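 also: cellular ATP luminescence as a viability measure; plate controls were DMSO-treated cells for no effect and cell-free wells for full effect; nearly all actives have a fitted effect of over 70% in size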)
Summary of the method: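 Native S16 rat Schwann cells, 500-750 cells/well in DMEM with 10% FBS, dosed with compound after overnight culture and incubated 24h at 37 degree Celsius/5% CO2. Viability by CellTiter-Glo luminescence; % activity normalized to no-cell wells and DMSO-treated cells.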

[11] = S16 Schwann cell PMP22 intronic element firefly luciferase assay (AID 624032; active = well fitted curve in the direction sought with a large enough effect; an effect the other way counts as inactive or inconclusive;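 also: plate controls were DMSO for no effect and PTC124 positive control mean for full effect; nearly all actives have a fitted effect of over 30% in size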)
Summary of the method: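 Rat S16 Schwann cells stably carrying firefly luciferase driven by a PMP22 intronic element, in 10% FBS, treated 24 h at 37 C. ONE-Glo luminescence normalized to PTC124 control and DMSO (0%); curves classed by r2, magnitude and activity.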

[12] = S16 Schwann cell PMP22 intronic element beta-lactamase assay (AID 624044; calls by dose curve;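 also: 0% = DMSO and -100% = potassium clavulanate positive control; nearly all actives have a fitted effect of over 15% in size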); settings: S16 rat Schwann cells, PMP22 element beta-lactamase FRET, 24 h; ratio activity, negative = inhibition: at 38.3 µM (top of the series)
Summary of the method: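 Beta-lactamase reporter under a PMP22 intronic regulatory element in stable S16 rat Schwann cells; 24 h compound exposure. 460 nm blue signal normalized between DMSO (0%) and potassium clavulanate, with 535 nm FRET tracking viability; curves classed by r2 and response.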

ATS189 = assay: qHTS profiling for inhibitors of Plasmodium falciparum proliferation (AID 504749; active = well fitted curve in the direction sought with a large enough effect; an effect the other way counts as inactive or inconclusive; also: nearly all actives have a fitted effect of over 60% in size; also: potency is read from the fitted curve at half-maximal effect;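 as to activity, negative = inhibition: 0% = DMSO vehicle and full inhibition = artemisinin control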); settings: P. falciparum in erythrocytes, SYBR Green DNA, 72 h; series mostly up to 28.7 µM
Summary of the method: (§1)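 SYBR Green fluorescence (ex 485 nm, em 535 nm) reports parasite DNA after 72 h compound exposure of infected red cells at 0.3% parasitemia, 2.5% hematocrit; signal normalized to 0.29 uM artemisinin and vehicle wells.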

CP262 = assay: as above; settings: P. falciparum in erythrocytes, SYBR Green DNA, 72 h; series mostly up to 28.7 µM
Summary of the method: as §1

CP297 = assay: as above; settings: P. falciparum in erythrocytes, SYBR Green DNA, 72 h; series mostly up to 28.7 µM
Summary of the method: as §1

CP335 = assay: as above; settings: P. falciparum in erythrocytes, SYBR Green DNA, 72 h; series mostly up to 28.7 µM
Summary of the method: as §1

Dd2 = assay: as above; settings: P. falciparum in erythrocytes, SYBR Green DNA, 72 h; series mostly up to 28.7 µM
Summary of the method: as §1

TAB109 = assay: as above; settings: P. falciparum in erythrocytes, SYBR Green DNA, 72 h; series mostly up to 28.7 µM
Summary of the method: as §1

W2 = assay: as above; settings: P. falciparum in erythrocytes, SYBR Green DNA, 72 h; series mostly up to 28.7 µM
Summary of the method: as §1

[13] = qHTS Assay for Identification of Small Molecule Agonists for Thrombopoietin (TPO) Signaling Pathway (AID 917; active = well fitted curve in the direction sought with a large enough effect; an effect the other way counts as inactive or inconclusive; also: % is scaled to controls: 0 for no effect and ±100 for the full control effect)
Summary of the method: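 Human TPO receptor–transfected Ba/F3 cells (murine, IL-3-dependent) in IL-3-deficient medium; compounds plus TPO at EC50, 26 pM final; 24 hrs, 37 C; GpIIb-luciferase luminescence after 10 min RT detection.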

[14] = biological target: Pyruvate kinase (Leishmania mexicana) (UniProt Q27686); assay: qHTS Validation Assay for Inhibitors of Leishmania Mexicana Pyruvate Kinase (AID 945; active = well fitted curve in the direction sought with a large enough effect; an effect the other way counts as inactive or inconclusive;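 also: 0% = DMSO only neutral control wells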)
Summary of the method: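 Eight-point qHTS titrations in triplicate, data normalized to DMSO neutral control. Reaction: 0.2 nM LmPYK E451W mutant, 0.5 mM PEP, 0.1 mM ADP, 7 mM MgCl2, pH 7.2, one hour at room temperature; luminescent ATP detection.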

[15] = biological target: Pyruvate kinase PKM (Homo sapiens) (UniProt P14618); assay: qHTS Assay for Activators of Human Muscle Pyruvate Kinase (AID 954; active = well fitted curve in the direction sought with a large enough effect, not every such curve was filed as active;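 also: 0% = uninhibited enzyme and -100% = no enzyme or full thiadiazolimine inhibition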)
Summary of the method: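 ATP production by PKM2 detected via luciferase luminescence after 1 h room-temperature reaction (0.1 nM enzyme, PEP at Km 0.5 mM, ADP 0.1 mM, pH 7.2 imidazole buffer). Inhibition scaled to no-enzyme control; activation referenced to 0.3 nM enzyme wells.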

[16] = biological target: Alpha-galactosidase A (Homo sapiens) (UniProt P06280); assay: Counterscreen for Glucocerebrosidase Inhibitors: qHTS Assay for Human alpha-Galactosidase at pH 4.5 (AID 992; active = well fitted curve in the direction sought with a large enough effect; an effect the other way counts as inactive or inconclusive; also: 0% is about no effect)
Summary of the method: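 Fluorogenic 1536-well qHTS at pH 4.5 (citrate, Tween-20): 2 nM enzyme, 80 uM 4-MU-alpha-galactoside, 20 min room temperature, NaOH/glycine stop. Titration 0.7 nM to 77 uM, data normalized to no-enzyme and full-activity controls, Hill-fitted AC50.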

[17] = biological target: alpha-glucosidase (Oryza sativa, rice) (UniProt Q653V4); assay: Counterscreen for Glucocerebrosidase Inhibitors: qHTS Assay for Rice alpha-Glucosidase at pH 5.0 (AID 997; active = well fitted curve in the direction sought with a large enough effect; an effect the other way counts as inactive or inconclusive;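 also: 0% = full activity with enzyme and -100% = basal without enzyme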)
Summary of the method: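 Endpoint fluorogenic assay at pH 5.0: compounds (0.7 nM to 77 uM) titrated against 4 nM rice enzyme and 400 uM 4-MU-alpha-glucoside for 20 min at room temperature; NaOH/glycine stop, read ex 365/em 440 nm, Hill-fitted AC50.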

Chain of Glucocorticoid receptor (Homo sapiens) (P04150 whole entry, looked up): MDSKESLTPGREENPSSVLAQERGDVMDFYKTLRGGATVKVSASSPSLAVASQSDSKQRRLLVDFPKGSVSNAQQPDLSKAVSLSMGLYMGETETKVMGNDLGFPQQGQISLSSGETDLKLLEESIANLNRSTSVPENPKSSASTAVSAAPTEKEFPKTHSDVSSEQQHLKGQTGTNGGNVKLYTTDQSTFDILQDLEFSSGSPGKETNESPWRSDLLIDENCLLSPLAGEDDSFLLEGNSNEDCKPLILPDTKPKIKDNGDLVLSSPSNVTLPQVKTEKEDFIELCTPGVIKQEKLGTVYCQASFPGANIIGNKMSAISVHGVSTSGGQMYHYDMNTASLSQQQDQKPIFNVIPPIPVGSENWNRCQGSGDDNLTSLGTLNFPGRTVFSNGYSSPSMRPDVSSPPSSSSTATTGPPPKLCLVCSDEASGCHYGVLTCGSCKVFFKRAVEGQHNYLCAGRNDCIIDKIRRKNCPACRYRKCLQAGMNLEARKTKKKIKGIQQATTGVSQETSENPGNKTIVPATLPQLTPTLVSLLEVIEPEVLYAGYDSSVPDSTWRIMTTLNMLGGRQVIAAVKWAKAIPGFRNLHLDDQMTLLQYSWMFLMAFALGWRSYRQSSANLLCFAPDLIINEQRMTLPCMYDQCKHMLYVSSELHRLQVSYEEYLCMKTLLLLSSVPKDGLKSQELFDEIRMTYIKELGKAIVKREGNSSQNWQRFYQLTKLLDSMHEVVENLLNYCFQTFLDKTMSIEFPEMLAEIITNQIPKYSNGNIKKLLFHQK
Chain of 3',5'-cyclic-AMP phosphodiesterase 4B (Homo sapiens) (Q07343 whole entry, looked up): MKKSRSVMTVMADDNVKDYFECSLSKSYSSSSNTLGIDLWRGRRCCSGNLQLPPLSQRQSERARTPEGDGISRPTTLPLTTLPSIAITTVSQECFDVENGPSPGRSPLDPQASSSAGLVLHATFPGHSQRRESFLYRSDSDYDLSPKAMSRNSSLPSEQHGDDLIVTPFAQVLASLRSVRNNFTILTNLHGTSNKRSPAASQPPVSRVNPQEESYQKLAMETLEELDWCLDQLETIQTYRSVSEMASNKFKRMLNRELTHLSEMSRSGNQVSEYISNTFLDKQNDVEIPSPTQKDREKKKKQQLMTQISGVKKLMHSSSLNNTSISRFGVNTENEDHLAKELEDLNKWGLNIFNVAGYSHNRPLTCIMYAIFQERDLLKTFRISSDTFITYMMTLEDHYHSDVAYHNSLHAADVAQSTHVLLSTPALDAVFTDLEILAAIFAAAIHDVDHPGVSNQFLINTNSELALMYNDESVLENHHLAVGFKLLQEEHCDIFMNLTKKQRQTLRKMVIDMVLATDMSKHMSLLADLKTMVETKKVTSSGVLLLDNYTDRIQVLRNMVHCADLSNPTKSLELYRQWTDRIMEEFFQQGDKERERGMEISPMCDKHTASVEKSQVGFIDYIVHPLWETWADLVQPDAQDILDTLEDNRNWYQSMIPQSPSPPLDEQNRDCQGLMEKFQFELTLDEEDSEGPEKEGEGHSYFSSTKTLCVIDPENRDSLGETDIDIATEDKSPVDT
Chain of Luciferin 4-monooxygenase (Photinus pyralis) (P08659 whole entry, looked up): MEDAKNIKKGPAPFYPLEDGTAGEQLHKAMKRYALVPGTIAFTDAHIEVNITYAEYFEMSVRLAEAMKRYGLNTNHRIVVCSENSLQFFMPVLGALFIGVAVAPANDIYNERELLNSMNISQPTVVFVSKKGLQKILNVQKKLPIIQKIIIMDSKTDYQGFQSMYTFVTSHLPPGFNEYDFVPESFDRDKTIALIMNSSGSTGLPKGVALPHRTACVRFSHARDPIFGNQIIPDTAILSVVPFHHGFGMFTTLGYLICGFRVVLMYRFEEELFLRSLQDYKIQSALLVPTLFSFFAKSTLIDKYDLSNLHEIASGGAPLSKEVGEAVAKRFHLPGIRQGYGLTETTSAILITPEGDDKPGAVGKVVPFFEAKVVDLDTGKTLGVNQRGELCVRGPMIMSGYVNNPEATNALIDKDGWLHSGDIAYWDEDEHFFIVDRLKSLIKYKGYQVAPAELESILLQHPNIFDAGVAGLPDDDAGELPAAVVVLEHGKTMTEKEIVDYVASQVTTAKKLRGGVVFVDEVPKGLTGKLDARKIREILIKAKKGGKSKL
Chain of Ubiquitin carboxyl-terminal hydrolase 1 (Homo sapiens) (O94782 whole entry, looked up): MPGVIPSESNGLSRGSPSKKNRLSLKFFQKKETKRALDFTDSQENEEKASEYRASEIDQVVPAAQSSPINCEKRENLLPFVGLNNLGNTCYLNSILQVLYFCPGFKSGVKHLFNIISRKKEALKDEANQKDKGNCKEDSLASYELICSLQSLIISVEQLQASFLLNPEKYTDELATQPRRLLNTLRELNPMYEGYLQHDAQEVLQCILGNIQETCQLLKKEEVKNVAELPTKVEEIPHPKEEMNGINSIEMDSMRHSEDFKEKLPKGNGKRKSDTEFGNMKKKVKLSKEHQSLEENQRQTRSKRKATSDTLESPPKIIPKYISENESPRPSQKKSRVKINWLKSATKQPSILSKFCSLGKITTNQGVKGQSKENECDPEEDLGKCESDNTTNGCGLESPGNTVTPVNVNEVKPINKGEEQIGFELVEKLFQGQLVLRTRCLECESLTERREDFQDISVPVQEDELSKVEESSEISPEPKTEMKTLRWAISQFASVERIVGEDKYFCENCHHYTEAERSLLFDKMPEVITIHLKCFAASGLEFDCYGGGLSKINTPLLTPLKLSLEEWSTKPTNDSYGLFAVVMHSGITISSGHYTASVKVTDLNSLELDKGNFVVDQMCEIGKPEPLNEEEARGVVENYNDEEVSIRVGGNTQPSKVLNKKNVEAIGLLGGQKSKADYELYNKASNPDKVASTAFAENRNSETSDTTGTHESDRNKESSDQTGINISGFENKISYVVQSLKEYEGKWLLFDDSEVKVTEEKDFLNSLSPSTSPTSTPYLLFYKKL
Chain of ATP-dependent 6-phosphofructokinase (Trypanosoma brucei brucei) (O15648 whole entry, looked up): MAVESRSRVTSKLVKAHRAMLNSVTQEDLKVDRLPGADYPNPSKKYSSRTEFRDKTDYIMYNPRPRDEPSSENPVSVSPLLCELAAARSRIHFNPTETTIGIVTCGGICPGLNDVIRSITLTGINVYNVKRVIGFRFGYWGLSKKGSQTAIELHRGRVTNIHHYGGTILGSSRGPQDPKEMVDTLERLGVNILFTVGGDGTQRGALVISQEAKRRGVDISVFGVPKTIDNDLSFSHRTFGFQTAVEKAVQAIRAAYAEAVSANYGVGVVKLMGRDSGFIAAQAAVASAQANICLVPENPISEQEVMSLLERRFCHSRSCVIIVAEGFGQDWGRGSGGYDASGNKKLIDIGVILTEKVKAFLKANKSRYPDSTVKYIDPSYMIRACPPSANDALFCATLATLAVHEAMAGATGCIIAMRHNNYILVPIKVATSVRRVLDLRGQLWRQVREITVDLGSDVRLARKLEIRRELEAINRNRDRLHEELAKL
Chain of Pyruvate kinase PKM (Homo sapiens) (P14618 whole entry, looked up): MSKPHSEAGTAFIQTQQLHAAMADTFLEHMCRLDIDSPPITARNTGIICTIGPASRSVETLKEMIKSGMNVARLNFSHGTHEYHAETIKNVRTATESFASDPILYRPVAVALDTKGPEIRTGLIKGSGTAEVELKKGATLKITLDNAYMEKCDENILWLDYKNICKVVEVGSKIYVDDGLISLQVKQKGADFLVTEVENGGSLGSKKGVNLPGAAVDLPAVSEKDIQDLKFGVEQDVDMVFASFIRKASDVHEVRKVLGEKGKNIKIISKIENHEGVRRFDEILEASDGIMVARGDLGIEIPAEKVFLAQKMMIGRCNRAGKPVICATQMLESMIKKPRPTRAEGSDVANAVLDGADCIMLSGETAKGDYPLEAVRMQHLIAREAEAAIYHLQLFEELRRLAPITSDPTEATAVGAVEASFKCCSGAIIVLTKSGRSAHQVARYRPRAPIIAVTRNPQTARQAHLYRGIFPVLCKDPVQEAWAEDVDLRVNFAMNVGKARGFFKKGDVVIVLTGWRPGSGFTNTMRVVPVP
Chain of Alpha-galactosidase A (Homo sapiens) (P06280 whole entry, looked up): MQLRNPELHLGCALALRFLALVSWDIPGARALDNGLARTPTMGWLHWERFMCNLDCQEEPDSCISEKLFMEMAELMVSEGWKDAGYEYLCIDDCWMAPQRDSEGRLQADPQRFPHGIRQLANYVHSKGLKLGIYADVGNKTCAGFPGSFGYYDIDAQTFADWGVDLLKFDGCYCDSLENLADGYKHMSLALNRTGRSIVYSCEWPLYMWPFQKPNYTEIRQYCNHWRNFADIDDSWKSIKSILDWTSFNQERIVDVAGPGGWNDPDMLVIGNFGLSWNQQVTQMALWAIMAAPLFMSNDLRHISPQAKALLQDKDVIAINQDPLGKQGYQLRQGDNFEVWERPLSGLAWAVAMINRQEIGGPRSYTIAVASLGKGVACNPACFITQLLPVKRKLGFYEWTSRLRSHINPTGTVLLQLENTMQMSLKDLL
Chain of Pyruvate kinase (Leishmania mexicana) (Q27686 2-499 E452W): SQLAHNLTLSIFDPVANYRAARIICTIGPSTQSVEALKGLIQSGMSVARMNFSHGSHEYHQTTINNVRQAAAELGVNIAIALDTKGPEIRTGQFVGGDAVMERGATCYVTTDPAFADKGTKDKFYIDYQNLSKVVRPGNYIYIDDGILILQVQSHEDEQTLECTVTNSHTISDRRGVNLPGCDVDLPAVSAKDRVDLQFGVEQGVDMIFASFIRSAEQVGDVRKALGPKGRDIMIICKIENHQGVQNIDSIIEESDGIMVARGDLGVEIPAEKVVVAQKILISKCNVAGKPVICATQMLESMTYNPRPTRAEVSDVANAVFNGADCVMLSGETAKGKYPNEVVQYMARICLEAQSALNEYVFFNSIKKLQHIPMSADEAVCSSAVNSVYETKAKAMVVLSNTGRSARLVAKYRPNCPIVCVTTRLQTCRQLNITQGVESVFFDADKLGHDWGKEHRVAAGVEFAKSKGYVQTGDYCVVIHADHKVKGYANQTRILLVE

**Q.** With `Cn1c(=O)c2c(nc(Oc3ccc4c(c3)OCO4)n2Cc2ccc(F)cc2)n(C)c1=O` as the compound, how does the activity change, negative = inhibition [1] read?
**A.** The activity change, negative = inhibition was 28.8%.

**Q.** What about the activity change, negative = inhibition [2] of the same compound?
**A.** Its activity change, negative = inhibition is 2.74%.

**Q.** And the activity, negative = inhibition [3]?
**A.** The activity, negative = inhibition was 6.83%.

**Q.** And the Potency [4]?
**A.** Its Potency is over 20.6 µM.

**Q.** And the activation [5]?
**A.** The activation was -23.2%.

**Q.** Which results are given for `CCC[C@H]1C[C@H](C(=O)N[C@@H]([C@H]2O[C@@H](SC)[C@@H](O)[C@@H](O)[C@@H]2O)[C@H](C)Cl)N(C)C1`?
**A.** activity change, negative = inhibition [1]: -4.04%; activity change, negative = inhibition [2]: 0.269%; activity, negative = inhibition [3]: 1.36%; Potency [6]: inactive; Potency [7]: inactive; Potency [8]: inactive; Potency [9]: inactive; Potency [10]: inactive; Potency [11]: inactive; Potency [12]: inactive; Potency (ATS189): inactive; Potency (CP262): 0.0151 µM (active); Potency (CP297): 0.0601 µM (active); Potency (CP335): 0.0601 µM (active); Potency (Dd2): 0.0447 µM (active); Potency (TAB109): 0.0316 µM (active); Potency (W2): 0.0426 µM (active)

**Q.** For `Cc1cc(C)n(C(=O)CNC(=O)c2ccc3c(c2)OCCO3)n1`, which activity change, negative = inhibition [1] is on record?
**A.** Its activity change, negative = inhibition is -0.109%.

**Q.** And the activity change, negative = inhibition [2]?
**A.** The activity change, negative = inhibition was -6.13%.

**Q.** And the activity, negative = inhibition [3]?
**A.** The activity, negative = inhibition was 7.28%.

**Q.** And the Potency [4]?
**A.** Its Potency is over 20.6 µM.

**Q.** And the activation [5]?
**A.** Its activation is -10.8%.

**Q.** What does the source list for `CCN(CC)CCNC(=O)c1ccccc1N`?
**A.** activity change, negative = inhibition [1]: 4.21%; activity change, negative = inhibition [2]: -28.8%; activity, negative = inhibition [3]: 6.63%; Potency [4]: > 20.6 µM; activation [5]: 10.3%

**Q.** With `Cc1cccc(OCc2nc(C)cc(=O)[nH]2)c1` as the compound, how does the activity change, negative = inhibition [1] read?
**A.** Its activity change, negative = inhibition is 9.24%.

**Q.** What about the activity change, negative = inhibition [2] of the same compound?
**A.** Its activity change, negative = inhibition is -0.73%.

**Q.** And the Potency [4]?
**A.** Its Potency is over 20.6 µM.

**Q.** Which results are given for `CN1[C@@H]2CC(OC(=O)[C@@H](CO)c3ccccc3)C[C@H]1[C@H]1O[C@H]12` (some centres not stated)?
**A.** activity change, negative = inhibition [1]: 4.86% [at 38 µM]; activity change, negative = inhibition [2]: -57.6% [at 38 µM] (active); activity, negative = inhibition [3]: 13.4% [at 38 µM]; Potency [6]: inactive; Potency [13]: inactive; Potency [14]: inactive; outcome [15]: inactive; outcome [16]: inactive; outcome [17]: inactive

**Q.** For `CCCCOc1cccc(-c2nnc(N)s2)c1`, which activity change, negative = inhibition [1] is on record?
**A.** The activity change, negative = inhibition was -19.6%.

**Q.** What about the activity change, negative = inhibition [2] of the same compound?
**A.** The activity change, negative = inhibition was 7.5%.

**Q.** And the Potency [4]?
**A.** Its Potency is over 20.6 µM.
